PubChem BioAssay AID488893 (Broad Institute, 2010)
Measured potencies and affinities stand elsewhere. Active and inactive are the calls of the source.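 The calls were made as follows: active = falling signal whose fitted half-maximal dose is at most ten times the top valid tested dose; inconclusive = flat curve with 30 to 70% inhibition, or poor fit; inactive = the rest, including changes in the wrong direction.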

experiment: single-agent antifungal toxicity in C. albicans – CaCi-2 strain, Alamar Blue, dry powder, set 2, counter-screen for antifungal drug resistance project, dose response (AID 488893); conditions: C. albicans CaCi-2 (fluconazole-resistant clinical isolate) growth, Alamar Blue fluorescence, 48 h; series mostly up to 26 µM; activity change, negative = inhibition: at the top concentration

Structure (SMILES) | activity change, negative = inhibition
O=C(C1CCCCC1)N1CCN(c2ccnc3cc(Cl)ccc23)CC1 | -8.06% (inactive)
O=C(O)Cn1nc(-c2ccccc2)c2ccccc21 | 8.12% (inactive)
O=C(c1ccc(Cl)cc1)C1CCN(c2ccnc3cc(Cl)ccc23)CC1 | -5.65% (inactive)
COc1ccnc(N2CCN(C(=O)c3ccc(Cl)cc3)CC2)c1 | -5.09% (inactive)
O=C(c1ccc(Cl)cc1)N1CCN(c2ncnc3ccccc23)CC1 | 19.6% (inactive)
O=C(c1ccc(Cl)cc1)N1CCN(c2cccnc2)CC1 | -12.4% (inactive)
Cc1cc(N2CCN(C(=O)c3ccc(Cl)cc3)CC2)c2ccc(F)cc2n1 | 19.2% (inactive)
O=C(c1ccc(Cl)cc1)N1CCN(c2ncnc3nc[nH]c23)CC1 | -10.8% (inactive)
O=C(c1ccc(Cl)nc1)N1CCN(c2ccnc3cc(Cl)ccc23)CC1 | -11.7% (inactive)
O=C(c1cccc(Cl)c1)N1CCN(c2ccnc3cc(Cl)ccc23)CC1 | -12.1% (inactive)
CCCC(=O)N1CCN(c2ccnc3cc(Cl)ccc23)CC1 | -11.4% (inactive)
O=C(Nc1ccc(Cl)cc1)N1CCN(c2ccnc3cc(Cl)ccc23)CC1 | -20.1% (inactive)
COc1cccc2c(N3CCN(C(=O)c4ccc(Cl)cc4)CC3)cc(C)nc12 | 5.94% (inactive)
CC(C)C(=O)N1CCN(c2ccnc3cc(Cl)ccc23)CC1 | 32.7% (inactive)
O=C(c1ccc(Cl)cc1)N1CCNCC1 | 25.8% (inactive)
O=C(c1ccc(Cl)cc1)N1CCN(c2ccnc3ccccc23)CC1 | -9.45% (inactive)

Structure (SMILES) | activity change, negative = inhibition
CC1CN(c2ccnc3cc(Cl)ccc23)CCN1C(=O)c1ccc(Cl)cc1 (stereo unspecified) | -12.6% (inactive)
Cc1cc(N2CCN(C(=O)c3ccc(Cl)cc3)CC2)c2ccccc2n1 | 0.168% (inactive)
O=C(c1ccc(Cl)cn1)N1CCN(c2ccnc3cc(Cl)ccc23)CC1 | -4.37% (inactive)
O=C(c1ccc(Cl)cc1)N1CCN(c2ccccn2)CC1 | -10.9% (inactive)
Clc1ccc2c(N3CCNCC3)ccnc2c1 | 10.6% (inactive)
O=C(c1ccc(Cl)cc1)N1CCN(c2ccnc3ccc(Cl)cc23)CC1 | -11.8% (inactive)
CC(C)CC(=O)N1CCN(c2ccnc3cc(Cl)ccc23)CC1 | 11% (inactive)
O=C(c1ccc(Cl)cc1)N1CCCN(c2ccnc3cc(Cl)ccc23)CC1 | 2.42% (inactive)
O=C(c1ccc(Cl)cc1)N1CCN(c2ccnc3cc(Cl)ccc23)CC1 | -17.5% (inactive)
O=C(c1ccccc1Cl)N1CCN(c2ccnc3cc(Cl)ccc23)CC1 | 12.5% (inactive)
O=C(C1CCCC1)N1CCN(c2ccnc3cc(Cl)ccc23)CC1 | 3.43% (inactive)
O=C(c1ccc(Cl)cc1)N1CCN(c2ccncc2)CC1 | 29.5% (inactive)
N#Cc1ccc(N2CCN(C(=O)c3ccc(Cl)cc3)CC2)nc1 | 16.7% (inactive)
O=C(C1CCC1)N1CCN(c2ccnc3cc(Cl)ccc23)CC1 | 44.9% (inactive)
COc1ccc2c(N3CCN(C(=O)c4ccc(Cl)cc4)CC3)ccnc2c1 | -0.767% (inactive)
